# In ChEMBL document CHEMBL4513146, “CO-ADD screening of Karazin Kharkiv National University (Ukraine) compounds”:
# Potency and affinity values are given separately.
# How the values were obtained:
# Klebsiella pneumoniae = conditions: Concentration 32 ug.mL-1;; ASSAY_TEST Inhibition of Bacterial Growth; detection method Absorption (OD600); MEDIA CAMHB; plate type 384well; NBS; CORNING #3640; time 18 hr
# Candida albicans = conditions: Concentration 32 ug.mL-1; ASSAY_TEST Inhibition of Fungal Growth; detection method Absorption (OD530)
# Cryptococcus neoformans = conditions: Concentration 32 ug.mL-1; ASSAY_TEST Inhibition of Fungal Growth; detection method Resazurin; Absorption (OD600-OD570); plate type 384well; NBS; CORNING #3640
Compound,Inhibition (Klebsiella pneumoniae),Inhibition (Candida albicans),Inhibition (Cryptococcus neoformans)
O=c1c2nn(Cc3ccccc3Cl)c(=O)n2ccn1-c1ccccc1,1.78%,1.76%,-8.76%
Cc1nnc2ccc(S(=O)(=O)N(Cc3cccc(F)c3)c3cc(F)cc(F)c3)cn12,10.98%,-1.03%,-12.8%
Cc1cc2nn(CC(=O)Nc3cc(F)ccc3C)c(=O)n2c(Nc2ccc(F)cc2)n1,8.72%,0.87%,-4.58%
Cc1nnc2ccc(S(=O)(=O)N(Cc3ccccc3F)c3ccc(F)cc3)cn12,5.62%,1.21%,-9.05%
COc1ccc(NC(=O)Cn2nc3c(SCc4ccc(Cl)cc4)nccn3c2=O)cc1,5.73%,-0.37%,-4.83%
COc1ccc(N(Cc2ccccc2F)S(=O)(=O)c2ccc3nnc(C)n3c2)cc1,4.15%,-0.01%,-2.71%
CCOc1ccc(-n2ccn3c(SCC(=O)NCc4cccc(OC)c4OC)nnc3c2=O)cc1,14.82%,1.5%,-8.08%
CCc1nnc2c(S(=O)(=O)N(Cc3ccccc3C)c3ccc(Cl)cc3)cccn12,3.29%,6.38%,-5.94%
CCc1nnc2c(SCC(=O)Nc3cc(Cl)ccc3OC)nc3ccccc3n12,11.61%,1.63%,-7.04%
Cc1ccc(NC(=O)CSc2nnc3ccc(C(=O)Nc4cccc(F)c4)cn23)cc1F,6.03%,-0.33%,-4.6%
CSc1ccc(CNC(=O)CCc2nnc3c(N4CCCCC4)nc4ccccc4n23)cc1,12.88%,3.51%,-30.87%
O=c1c2nnc(SCc3ccccc3Cl)n2ccn1-c1ccc(F)cc1,8%,2.71%,-9%
O=C(Cn1nc2nc(Nc3ccc(F)cc3)ccn2c1=O)Nc1ccc(F)cc1,8.54%,3.4%,-2.56%
CCOc1ccc(N(Cc2ccc(F)cc2)S(=O)(=O)c2ccc3nncn3c2)cc1,4.23%,3.15%,-3.72%
Cc1ccc(N(Cc2ccccc2)S(=O)(=O)c2ccc3nncn3c2)cc1F,4.64%,0.48%,-7.94%
Cc1ccc(Cl)cc1NC(=O)Cn1nc2c(N3CCOCC3)nc3ccccc3n2c1=O,0.47%,3.17%,-17.81%
CC(C)c1nnc2c(SCC(=O)Nc3ccc(Br)cc3F)nc3ccccc3n12,8.89%,0.43%,-17.6%
CCC(C)NC(=O)c1ccc2c(=O)n(C3CC3)c3nn(CC(=O)NC(C)C)c(=O)n3c2c1 (stereo not drawn),17.09%,-1.34%,-38.88%
COc1ccc(NC(=O)CSc2nnc3c(=O)n(-c4ccc(Br)cc4)ccn23)cc1,8.82%,5.75%,-12.25%
O=C(Cn1nc2c(N3CCOCC3)nccn2c1=O)N1CCN(c2ccccc2F)CC1,8.66%,0.78%,-5.23%
CCOC(=O)c1ccccc1NC(=O)Cn1c(=O)c2nnc(C(C)C)n2c2ccccc21,12%,1.04%,-21.33%
CCOC(=O)c1ccc(NC(=O)Cn2nc3c(N4CCOCC4)nccn3c2=O)cc1,11.56%,3.03%,-14.12%
Cc1ccccc1Cn1nc2ccc(-c3ccccc3)nn2c1=O,7.15%,0.4%,-8.99%
CCc1nnc2c(SCC(=O)Nc3ccc(C)cc3Br)nc3ccccc3n12,6.8%,1.54%,-14.73%
Cc1cccc(Oc2nc3ccccc3n3c(=O)n(CC(=O)Nc4cccc(C#N)c4)nc23)c1C,4.26%,5.6%,-21.56%
COc1ccc(NC(=O)Cn2nc3c4cc(-c5ccc(Cl)cc5)nn4ccn3c2=O)c(OC)c1,16.21%,1.15%,-23.56%
